# In the OligoGym collection:
# Columns and labels:
# Experiment in all cases: pooled miR-30 sensor sort-seq; sequence = guide strand
# Settings in all cases: shRNA
# MON2 = target: MON2
# MOV10 = target: MOV10
# MPG = target: MPG
# MPDU1 = target: MPDU1
# MRC1L1 = target: MRC1L1
# MTX3 = target: MTX3
# MYST4 = target: MYST4
# NCSTN = target: NCSTN
# NEBL = target: NEBL
# NDUFC1 = target: NDUFC1
# NEFH = target: NEFH
# NDUFAB1 = target: NDUFAB1
# Also: reference of the scale not given here.
sequence,measurement,setting,value
TAGAAAATCTGTCACAACCAAC,sensor-assay potency score (higher = more potent),MON2,-1.49
TTGAAGGTAAAGTTCACCTTGA,sensor-assay potency score (higher = more potent),MOV10,0.564
TCTGTCGACCACACTGACCCAG,sensor-assay potency score (higher = more potent),MPG,-0.682
TTGAGTTTCACATCTGAGGGCA,sensor-assay potency score (higher = more potent),MOV10,0.674
TTTCTAAGGATCTGGATCCATC,sensor-assay potency score (higher = more potent),MPDU1,-1.09
TATTCCTGCAGCTTCTTCTTGG,sensor-assay potency score (higher = more potent),MOV10,0.321
TTCACCTTGAAGGTCAGCCCAT,sensor-assay potency score (higher = more potent),MOV10,-0.593
TCTAGCTGGTCGCTGCTTCTTT,sensor-assay potency score (higher = more potent),MPG,-0.646
TGCTCTAGCTGGTCGCTGCTTC,sensor-assay potency score (higher = more potent),MPG,-0.856
TTTCACAGTCTGTCCTCTGTAG,sensor-assay potency score (higher = more potent),MPDU1,0.208
TAAATGATGTACACGTACAGGG,sensor-assay potency score (higher = more potent),MPG,-0.261
TTATAGATTAAAAATTGCCTGG,sensor-assay potency score (higher = more potent),MRC1L1,-0.0737
TTGTTTTCAAACTTGAACGGGA,sensor-assay potency score (higher = more potent),MRC1L1,0.456
ATAATCAGCATTATATTTCTGT,sensor-assay potency score (higher = more potent),MTX3,0.674
TTGAGTCTCGGCACAATCCTGA,sensor-assay potency score (higher = more potent),MYST4,0.672
TTTGATGAGATCATCTTCTGGT,sensor-assay potency score (higher = more potent),MYST4,1.05
TGAGTCAACATTCTCTAACTGC,sensor-assay potency score (higher = more potent),NCSTN,0.0625
TACTGTACAACATAAGTGGTGT,sensor-assay potency score (higher = more potent),NCSTN,0.405
TTGTCTTAAAAGTATCTTCTAT,sensor-assay potency score (higher = more potent),NEBL,-0.254
TTATTTGGTCCTGACATTCTGT,sensor-assay potency score (higher = more potent),NEBL,-0.142
TTGAATCTACATGACATGCAAC,sensor-assay potency score (higher = more potent),NEBL,-0.738
TAGAACTTTGATCGCACTGAAG,sensor-assay potency score (higher = more potent),NDUFC1,-1.43
TCTCTTGCTAACATATTGCTAA,sensor-assay potency score (higher = more potent),NEFH,-0.697
TAAAATATCTTCATTGTGTTGT,sensor-assay potency score (higher = more potent),NDUFC1,1.09
TATATATTCACATATAACTTTT,sensor-assay potency score (higher = more potent),NDUFC1,-0.874
ATCTCTTTTGTACTTGACCTGA,sensor-assay potency score (higher = more potent),NEBL,-0.797
TTCAACTTTGGATTCTTTGGGC,sensor-assay potency score (higher = more potent),NEFH,0.436
TAGCTGTGAAGTCAGACCCTAA,sensor-assay potency score (higher = more potent),NEBL,-1.2
TTTACTGAAAGCTTCTCTGGGT,sensor-assay potency score (higher = more potent),NDUFAB1,0.584
TAGATTTGGTGAATGCTGCATT,sensor-assay potency score (higher = more potent),NEBL,0.277
TTTTTTCTTATCTTCAGCCTCT,sensor-assay potency score (higher = more potent),NEFH,0.587
TTCAATAATAGGAACGCGCAGT,sensor-assay potency score (higher = more potent),NEBL,-0.234
TTCTTGTGGACACATTAACTTT,sensor-assay potency score (higher = more potent),NDUFAB1,-1.46
TACATGGCTCGGTAGGTCCTTA,sensor-assay potency score (higher = more potent),NEBL,-0.857
TTTGATCGCACTGAAGGGCCGC,sensor-assay potency score (higher = more potent),NDUFC1,-0.255
TTGATCGCACTGAAGGGCCGCT,sensor-assay potency score (higher = more potent),NDUFC1,-0.209
